Screens: PubChem, National Center for Advancing Translational Sciences (NCATS)
DT40 TDP1 CPT: growth inhibition of DT40 Tdp1-/-;hTDP1 cells with camptothecin (screen for TDP1 inhibitors); chicken DT40 Tdp1-/-;hTDP1 cells + 20 nM CPT, ATP luminescence, 48 h; Potency, µM (series often up to 46.2 µM), for the others: at the highest dose activity change, negative = growth inhibition, usual class: inhibitors; 12% of 420,000 active; AID 686979; further: nearly all actives have a fitted effect of over 55% in size
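Chicken DT40 Tdp1-/- cells complemented with human TDP1, 400 cells/well, exposed to compounds plus 20 nM camptothecin for at least 48 h at 37 C; viability read as ATP content by CellTiter-Glo luminescence.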
VP16 counter: inhibits Gal4-VP16 luciferase reporter, ROR gamma counter-screen; Drosophila S2 Gal4-VP16 UAS-luciferase, luminescence, 20 h; Potency, µM (highest dose often 53.6 µM), for the others: top-dose activity, negative = inhibition, most hits filed as inhibitors; 3.5% of 310,000 active;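 further: Gal4-VP16 expression switched on by copper sulfate through the metallothionein promoter; nearly all actives have a fitted effect of over 50% in size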
TDP1 inh: TDP1 (human) enzyme inhibition. Q9NUW8. recombinant TDP1, AlphaScreen DNA substrate cleavage. Potency, µM (doses to about 130 µM), for inactives: at the top dose activity change, negative = inhibition, hits mostly inhibitors. 0.28% of 350,000 active; further: nearly all actives have a fitted effect of over 40% in size
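Recombinant E. coli-expressed Tdp1 (1 nM) preincubated with compound 15 min at RT, then 5'-biotin/3'-phosphotyrosine-FITC DNA substrate (15 nM) added for 5 min. AlphaScreen beads (10 ug/ml) added, 10 min RT; tyrosine-FITC cleavage read as signal loss.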
RORgamma inh: ROR gamma (mouse) transcription inhibition; AID 2551; Drosophila S2 Gal4-RORgamma UAS-luciferase reporter, 20 h; P51450; 5.4% of 310,000 active; Potency, µM (series often up to 53.6 µM), without a hit: at the top dose activity change, negative = inhibition, most hits filed as inhibitors; further: nearly all actives have a fitted effect of over 60% in size
Target sequence (P51450 whole entry, looked up, the tested form may be a part): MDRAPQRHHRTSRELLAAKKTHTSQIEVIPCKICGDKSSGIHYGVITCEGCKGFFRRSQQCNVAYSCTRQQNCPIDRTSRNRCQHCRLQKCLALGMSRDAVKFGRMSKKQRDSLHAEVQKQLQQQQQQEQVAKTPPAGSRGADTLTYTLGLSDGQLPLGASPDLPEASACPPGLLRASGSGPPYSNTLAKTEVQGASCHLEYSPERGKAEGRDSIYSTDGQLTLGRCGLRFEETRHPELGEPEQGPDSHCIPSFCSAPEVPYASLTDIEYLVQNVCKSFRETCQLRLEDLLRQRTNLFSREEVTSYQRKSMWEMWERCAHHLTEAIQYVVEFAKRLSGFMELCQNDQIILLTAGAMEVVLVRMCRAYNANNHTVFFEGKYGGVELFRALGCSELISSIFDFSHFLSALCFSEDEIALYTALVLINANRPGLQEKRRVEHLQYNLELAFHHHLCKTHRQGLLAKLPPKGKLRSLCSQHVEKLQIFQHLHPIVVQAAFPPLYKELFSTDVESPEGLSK
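Compounds are pin-transferred onto Drosophila Schneider cells expressing a copper-inducible Gal4–ROR gamma transactivation domain fusion. After 1 hr, copper sulfate is added to 700 uM final; luciferase is read 20 hr later.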
DT40 TDP1 no CPT: qHTS for Inhibitors of human tyrosyl-DNA phosphodiesterase 1 (TDP1): qHTS in cells in absence of CPT; DT40 Tdp1-/- hTDP1 cells, no CPT, ATP luminescence, 48 h; Potency, µM (highest dose often 46.2 µM), for the others: top-dose activity change, negative = growth inhibition, actives largely listed as inhibitors; 15% of 420,000 active; AID 686978, 2013; further: nearly all actives have a fitted effect of over 55% in size
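Readout: luminescence from CellTiter-Glo after 30 min in the dark at RT. Cells: DT40 Tdp1-/- with stable hTDP1, 400/well. Exposure: compounds alone, ≥48 hr, 37 °C.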
Numbers without * were called inactive; ? = inconclusive; . = not tested or not shown; ! = not confirmed by another sample; [ ] = remark or other dose. Sampled rows, rich in hits. Any-hit rate of the full collection: about 19%. The call rests on the fitted dose curve; in most records, active means well fitted curve in the direction sought with a large enough effect; inconclusive means small, poorly fitted or top-dose-only effect, or another doubt; inactive means no such curve, though single readings can be large; an effect the other way counts as inactive or inconclusive. On the % scale 0 is the no-effect control and ±100 the full control effect; potency means the concentration at half of the fitted maximal effect.

SMILES	DT40 TDP1 CPT	VP16 counter	TDP1 inh	RORgamma inh	DT40 TDP1 no CPT
O=C(Nc1nc(-c2ccc(F)c(F)c2)cs1)c1ccc(OCC2CCCO2)cc1 (stereo not given)	?	-5%	5%	-18%	?
O=C(O)c1ccc(CNS(=O)(=O)c2ccc3ccccc3c2)cc1	2%	5%	6%	-3%	-17%
CCOC(=O)Cc1cc(=O)n2[nH]c(C)c(-c3ccc(OC)cc3)c2n1	?	.	10%	-15%[0.365 µM]	?
O=C(O)c1ccc(-n2cccc2/C=C2/SC(=O)N(CC(=O)N3CCCC3)C2=O)cc1	-1%	-6%	50µM*	-11%	4%
CCc1ccccc1N(C(=O)c1snc(C(N)=O)c1N)C(C(=O)NCC1CCCO1)c1c[nH]c2ccccc12 (stereo not given)	?	-3%	11%	?	21µM*
COc1ccccc1N1CCN(C(=O)C2CCN(S(=O)(=O)c3cccs3)CC2)CC1	16µM*	.	0%	.	21µM*
COc1cc(-n2ccnc2SC)c(Cl)cc1Cl	?	2%	7%	-34%	18µM*
COc1ccc(-c2ccc(SC)nn2)cc1	-29%	?	5%	10µM*	?
COc1ccc(C(=O)NC(=S)NNC(=O)c2ccncc2)cc1Br	?	.	5%	.	?
COc1ccc(-c2noc(C3CCCN(C(=O)c4cccc(F)c4)C3)n2)cc1 (stereo not given)	-29%	-7%	.	?	18µM*
CCOc1ccc(NC(=O)/C(C#N)=C/c2cn(CC(=O)O)c3ccccc23)cc1	-23%	-9%	9%	7%	-17%
CCSc1ccc([C@@H]2[C@H]3C(=O)N(CC)C(=O)[C@H]3[C@]3(C(=O)OC)CCCCN23)cc1	?	.	0%	.	23µM*
COCCNC(=O)C(c1ccc(C)o1)N(C(=O)c1snc(C(N)=O)c1N)c1ccc(C)c(C)c1 (stereo not given)	-26%	8%	0%	4%	-26%
COc1cc([N+](=O)[O-])ccc1NC(=O)/C=C\C(=O)O	-3%	-15%	-4%	-26%	-17%
COc1ccccc1CN1CC(C(=O)NCCn2nc(C)cc2C)CCC1=O (stereo not given)	5%	2%	1%	-1%	8%
COc1ccccc1CCNC(=O)CN1C(=O)c2ccccc2S1(=O)=O	5%	.	-3%	.	-19%
COc1cc(/C=C(\CCC(=O)O)c2nc3ccccc3s2)ccc1OCC(=O)Nc1c(Cl)cccc1Cl	16µM*	.	28µM*	.	?
CCOc1ccc(CC(=O)Nc2c(C(=O)c3ccc(Cl)cc3)oc3ccccc23)cc1OCC	?	.	-6%	.	?
Cn1cc(C[C@H](NC(=O)OC(C)(C)C)C(=O)N[C@@H](CO)Cc2ccccc2)c2ccccc21	18µM*	.	.	.	?
COc1ccc(NS(=O)(=O)c2ccc3c(c2)C(C(C)C)C(=O)N3)cc1 (stereo not given)	?	.	2%	.	?
COc1cc(NC(=O)NCCN2CCN(c3ccc(Cl)cc3)CC2)ccc1C	?	4%	2%	-12%	?
CN(CC(=O)NC(=O)NC1CCCCC1)c1ccccc1	-14%	.	2%	.	-20%
COc1cccc(/C=C2\SC(=S)N(CCCC(=O)N3CCCC3)C2=O)c1	?	-17%	13%	2.5µM*	21µM*
COC(=O)c1c(C)[nH]c(O)c1C=Nc1ccc(C(C)C)cc1	?	?	4%	?	18µM*
O=C(Nc1ccccc1N1CCCCC1)c1ccc(-c2ccc(Cl)cc2)o1	3.3µM*	-19%	-3%	-3%	4.1µM*
SMILES	DT40 TDP1 CPT	VP16 counter	TDP1 inh	RORgamma inh	DT40 TDP1 no CPT
O=C(c1coc(=O)c(Br)c1)N1CCOCC1	5.2µM*	-6%	22µM*	-7%	5.2µM*
O=C(NCc1cc(C(F)(F)F)ccc1Cl)c1cccc2c1C(=O)c1ccc(N3CCCCC3)cc1S2(=O)=O	?	.	-1%	.	?
CN(Cc1ccccc1)C(=O)COC(=O)C12CC3CC(CC(Br)(C3)C1)C2	26µM*	.	-5%	.	?
CCN1CCN(CCCNC(=O)c2ccc3c(c2)sc2nc(-c4ccc(C)cc4)cn23)CC1	1.3µM*	.	-3%	.	1.3µM*
COc1ccc(/C=C(\C#N)C(=O)OCC(=O)Nc2ccc(-c3nc4ccc(C)cc4s3)cc2)cc1	?	2µM*	-4%	0.5µM*	-4%
O=C(COC(=O)CCN=C1NS(=O)(=O)c2ccccc21)NNC(=O)c1ccccc1	11%	.	1%	.	7%
O=C(CCN1CCC(c2ccccc2)C1)c1ccc2c(c1)OCCO2 (stereo not given)	2.1µM*	7.1µM*!	7%	7.1µM*!	1.8µM*
O=C(Nc1ccc(OCCO)cc1)c1csc([C@@H]2C[C@H](O)[C@@H](CO)O2)n1	-17%	.	.	.	-2%
CCCC1NC(=O)c2cc3ccccc3cc2-n2c1nc1ccc(C)cc1c2=O (stereo not given)	?	.	.	.	18µM*
Cc1ccc(S(=O)(=O)N(CC(=O)N=Nc2c(O)[nH]c3ccccc23)c2cccc(C)c2)cc1	?	-16%	-1%	-1%	21µM*
CN(C)c1nc(N/N=C/c2c[nH]c3ccccc23)nc(N2CCOCC2)n1	?	-8%	-1%	-5%	?
CN(C)c1ccc(O)c2c1CC1CC3C(N(C)C)C(=O)C(C(N)=O)=C(O)[C@@]3(O)C(=O)C1=C2O (stereo not given in full)	2.1µM*	.	.	.	1.8µM*
COc1ccccc1NC(=O)CCCOc1cc(=O)n(C)c2ccccc12	?	.	1%	.	21µM*
CCc1ccccc1NC(=O)N1CCc2ccccc21	23µM*	22%	-5%	12%	?
Cc1cc(C)nc(SCCC(=O)Nc2ccc(F)cc2)n1	-22%	2%	3%	-22%	12%
CCOC(=O)Cc1csc(NC(=O)c2cccc(Cl)c2)n1	-19%	.	.	.	-29%
O=C(NC1CCCCC1)c1ccc(CSc2nc3cccnc3n2Cc2ccccc2)cc1	?	.	4%	.	?
COc1ccc(OC)c(CCNC(=O)C(C)n2nc(C)c3c(C)n(-c4ccccc4)nc3c2=O)c1 (stereo not given)	?	-9%	6%	?	?
Cc1cccc(OCC2Cn3c(nc4c3c(=O)[nH]c(=O)n4C)O2)c1 (stereo not given)	?	-1%	.	11%	10µM*
Cc1ccc2cc(CCNC(=O)c3cccs3)c(=O)[nH]c2c1	-29%	-10%	-1%	32%	?
CC1CCCCN1CCCNC(=O)c1ccc2c(c1)sc1nc(-c3ccc(F)cc3)cn12 (stereo not given)	2.3µM*	.	5%	.	3.3µM*
CC(=NNc1nc2ccccc2s1)c1ccncn1	0.1µM*	.	.	.	0.15µM*
O=C(Cn1cnc2ccccc2c1=O)N1CCN(Cc2ccc3c(c2)OCO3)CC1	-11%	-20%	1%	4%	-26%
